Measurements from PubChem BioAssay AID1508600 (Functional Genomics Laboratory (NCATS/FGL), 2020).
Out of some 53,000 sequences screened, about 3,700 (7%) were called active. The full list was thinned out, with actives kept by preference. Unmarked numbers belong to inactive results.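 How the source made its calls: active means gene knockdowns whose robust z-score for IL-1 alpha signal is at least 2 or at most -2, so actives lie on both sides; inactive means the rest.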

Assay: Components of the Cytosolic LPS Sensing Pathway: Gene Identification via Genome-wide siRNA Screen;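 further: robust z of the log signal after scaling to non-targeting control siRNA wells of the plate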
Settings: RAW264.7 macrophages, IL-1a HTRF, actives lie on both sides, screened at 100 nM (by protocol), cells primed 5 h with Pam3CSK4 first
How it was run: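 IL-1a HTRF of supernatants after 24 hour LipidA transfection of Pam3CSK4-primed (5 hours) RAW264.7 cells, 48h post-siRNA transfection (100 nM). Scores: percent of plate negative-control median, then log-based robust z-score.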

Sequence | z-score
GGAAAGCUUACAGUUGAAATT against 4933427D06Rik | 0.992
GGUCCAAAGAAAGACCCAUTT against Cypt4 | -0.131
GGUCACCUUAUAAUUGCCCTT against Btd | -2.83 (active)
GGAACCACACCAUGUGAAATT against Prdm5 | 0.828
GCUGACUAAGGCUUGUAAUTT against Hrnr | -0.194
GCAAGUCCUACAAUACAACTT against Tk1 | 5.5 (active)
GGAGACAUUCCUGAAAGCUTT against Ankrd2 | -2.09 (active)
GGAGAGCAAAUUAAGUUCATT against Erc1 | 1.01
GGAUUCAAGCAUCGGAUUGTT against Adamts6 | 1.11
GGUCGUUCAGAAGCACCAGTT against Aldh16a1 | -1.31
GGAGCAGUGCAUUGAGACCTT against Adcy6 | 2.34 (active)
GGUGCUUUGUUAUCCAUAATT against Tnfrsf26 | -2.72 (active)
CCAUGAGUUCAGAUGAUGATT against Ints10 | -1.11
GGUACAGAAUAUGUCACAGTT against Olfm3 | 0.627
GGGACUUUGGUCAAUAAUGTT against Tcf19 | 0.247
GGUGGUACGCAAUCAAAAGTT against Galnt17 | 2.46 (active)
CCAGCUAUGUGUAUAAACCTT against Ppid | -0.045
GCUUUUAGGCCUCCAAAAGTT against Lmnb2 | 1.15
GGCUAUGCUUUUGUCCAGUTT against Raly | -0.392
GCCAGUAUGCUGUAUGGCUTT against Bcas3 | -0.712
CCAUUGUGAUCAAGAUAAATT against Cggbp1 | -0.35
GGUCUACGCUAUCCUAGUUTT against Grin1 | -2.23 (active)
GGACUUAUUAUGUGAGUGUTT against Ncbp2 | 0.555

Sequence | z-score
GUGCAUGCAGUGUUGUUUUTT against Magea5 | 0.711
GGAGCUUCCACAACUCAUATT against Esd | -0.456
GCCACAAUGUCCAAAAUUATT against Rab6a | -0.271
GGGAAAACCAUACAAAAUATT against Olfr228 | -0.525
GCUGUUUUGUCUCCAGCCCTT against Zbtb20 | -0.118
CCGAGAUAUGAAUCAAAUUTT against Wars | 2.19 (active)
GAGACAAUGCAGCAAAAUCTT against Gm839 | -1.13
GGUGCUGAAGAUGCUGACGTT against Zfp503 | -1.46
CGAUGCUGAUGUAUCAAAGTT against Phkb | 1.48
GGAUUCAAGUUCUCACCGATT against Serpina6 | -0.462
GGUGGACAGGAGAAAGGAATT against Npy6r | -0.578
GGAUGAGUUCCUUUUACUATT against Cntnap4 | 0.285
GCGUGUAGGAAUAAUACCUTT against Psmc6 | -2.66 (active)
CCAUGGACUUUCUCGAAGATT against Ceacam11 | 0.612
CGUGGACUUAAUAUUUCAGTT against Btbd7 | 0.685
CCUUCUUUAUAGGUAUGACTT against Klhl36 | 0.91
CGAGGAUUUCUGUUACUUATT against Lyst | 1.19
CCUUCAAGUACUUUCUCCGTT against Dcakd | 1.22
CCUACCCUAACCAUUACACTT against Enpp5 | -0.267
GCCCAGUACUCCGCUUACATT against Bhlhe23 | -2.03 (active)
CCUGCAAUCAAAACAUCAATT against Vmn1r10 | 1.13
GGUUCUUAUCUCUAUUCAGTT against Olfr1270 | 0.432
GGUGAUUUGCUCAAUCCAATT against Phox2a | 0.611

Sequence | z-score
CCCACGCUUAGCAAUAUCATT against Get3 | -1.49
UCAACUCAAACUAUGUCGATT against Hoxb4 | -0.172
GGCCAGCAAAACAAAUGACTT against Slc34a2 | -1.01
GGAGAAAUGGGUAAAAACUTT against Paral1 | 0.296
GGCUGGAGAUCUCUCAAAGTT against Nkain2 | 1.64
GGCUGUGAUCUCCUGGCUUTT against Rnft2 | -1.46
GGACCUGUCCAUCUUCAUCTT against Scn1b | 3.87 (active)
GGCCAACUAGGGUGUUUGUTT against Tsx | 0.182
GCACACUGAUGAACUUACCTT against Ston2 | 2.55 (active)
GGGCCAAGAAAACCUACACTT against Cyp11b2 | 2.63 (active)
GCUGAAGCAUACAUUUGUGTT against Tas2r137 | -0.226
GGAAAGCAGACAUCGACCUTT against Rps18 | -0.848
GAUAAUGGUCACUAAAUCUTT against Vmn1r4 | -1.65
GCCCUCUUGUGAUUAAGCATT against Esr1 | -0.959
AGUUAGCCUUGAGGAGAAUTT against Olfr1512 | 0.503
GCUUUUGAUCCACAGAUUUTT against Prss33 | 0.372
CGAGCUGUUAGAAUUCAGATT against Jakmip1 | -0.818
GCUACAGCUUCAAUUAAAUTT against Birc6 | 0.135
GGUAUUCGUGGAGUGGAGATT against Pdcd2l | 0.0458
GCAAGAAAAGGUGCUAUCUTT against Med4 | -0.314
CGGGCAGCUAGAUUUCCAATT against S100a11 | 2.86 (active)
GCAUCGACAACCUCUCUAGTT against Hba-x | 3.15 (active)
GGUCAAUUAUGAAGAGUUUTT against Calm3 | 3.04 (active)
